In ChEMBL document CHEMBL3988442, “University of Dundee, Small-Polar-MMV Screening Library” (2021):
For part of these data: Potency and affinity values are given separately.

Experiments:
Design in all cases: scale not given: direction of the effect not stated beside the values
[1] = biological target: Protein translocase subunit SecA (Escherichia coli (strain K12)) (UniProt P10408); test: Assay to Identify E. coli SecA ATPase Inhibitors; type: functional; conditions: 30 µM
[2] = biological target: T1, Ubiquitin-activating enzyme e1, putative (Leishmania donovani (strain BPK282A1)) (UniProt E9BSI1); test: Leishmania donovani Ubiquitin Activating Enzyme (LdE1); type: functional; conditions: 30 µM
T1 sequence (whole entry): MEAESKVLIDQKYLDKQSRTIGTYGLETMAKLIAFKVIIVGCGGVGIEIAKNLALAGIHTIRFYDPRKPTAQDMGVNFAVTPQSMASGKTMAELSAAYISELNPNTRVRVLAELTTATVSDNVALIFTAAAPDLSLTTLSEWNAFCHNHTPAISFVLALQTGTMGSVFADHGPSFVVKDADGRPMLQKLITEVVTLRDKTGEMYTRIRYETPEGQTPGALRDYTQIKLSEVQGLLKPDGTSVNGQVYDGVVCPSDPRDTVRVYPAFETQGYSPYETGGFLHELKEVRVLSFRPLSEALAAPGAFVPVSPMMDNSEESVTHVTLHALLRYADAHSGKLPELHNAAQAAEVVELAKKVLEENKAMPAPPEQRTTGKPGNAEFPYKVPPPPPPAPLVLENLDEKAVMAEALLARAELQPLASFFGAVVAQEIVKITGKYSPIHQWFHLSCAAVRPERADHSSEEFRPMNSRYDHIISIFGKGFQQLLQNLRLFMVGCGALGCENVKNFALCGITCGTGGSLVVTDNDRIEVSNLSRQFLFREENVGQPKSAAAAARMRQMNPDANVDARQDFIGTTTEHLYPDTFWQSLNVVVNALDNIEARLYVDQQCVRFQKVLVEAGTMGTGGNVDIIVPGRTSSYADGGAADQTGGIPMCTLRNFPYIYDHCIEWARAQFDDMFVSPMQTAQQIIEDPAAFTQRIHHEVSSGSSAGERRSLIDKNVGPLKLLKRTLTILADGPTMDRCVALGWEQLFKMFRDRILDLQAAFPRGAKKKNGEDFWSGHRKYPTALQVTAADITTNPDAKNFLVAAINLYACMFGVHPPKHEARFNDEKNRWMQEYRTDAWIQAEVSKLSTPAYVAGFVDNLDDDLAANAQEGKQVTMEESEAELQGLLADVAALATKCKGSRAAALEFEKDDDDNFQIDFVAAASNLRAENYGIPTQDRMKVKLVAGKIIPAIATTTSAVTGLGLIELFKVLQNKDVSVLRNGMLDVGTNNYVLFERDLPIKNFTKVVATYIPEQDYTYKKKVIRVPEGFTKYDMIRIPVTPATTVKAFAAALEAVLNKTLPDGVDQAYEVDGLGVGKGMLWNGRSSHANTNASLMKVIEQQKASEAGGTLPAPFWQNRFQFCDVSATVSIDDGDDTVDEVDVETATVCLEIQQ

[3] = biological target: AMP-activated protein kinase, AMPK (Homo sapiens) (UniProt P54646+O43741+P54619+Q9UGJ0+Q9Y478+Q13131+Q9UGI9); test: AMP-dependent Kinase enzyme assay. An in vitro enzyme assay that detects ADP turnover that is directly proportional to AMPK activity. This uses naive AMPK that is activated during the assay with MK-8722; type: functional; conditions: 30 µM
[4] = biological target: Sialic acid-binding Ig-like lectin 9 (Homo sapiens) (UniProt Q9Y336); test: Hs-Siglec9 ALPHAscreen SOP 20170721; conditions: 10 µM
Trypanosoma cruzi = test: Trypanosoma cruzi phosphomannomutase and mannose-1-phosphate guanylyltransferase assay; type: functional; conditions: 10 µM
[5] = biological target: T2, Arginase-2, mitochondrial (Homo sapiens) (UniProt P78540); test: in vitro enzyme assay to detect the production of urea directly proportional to the activity of Arginase II; type: functional; conditions: 33.3 µM; further: in the data most compounds retested in dose-response had high values
T2 sequence (whole entry): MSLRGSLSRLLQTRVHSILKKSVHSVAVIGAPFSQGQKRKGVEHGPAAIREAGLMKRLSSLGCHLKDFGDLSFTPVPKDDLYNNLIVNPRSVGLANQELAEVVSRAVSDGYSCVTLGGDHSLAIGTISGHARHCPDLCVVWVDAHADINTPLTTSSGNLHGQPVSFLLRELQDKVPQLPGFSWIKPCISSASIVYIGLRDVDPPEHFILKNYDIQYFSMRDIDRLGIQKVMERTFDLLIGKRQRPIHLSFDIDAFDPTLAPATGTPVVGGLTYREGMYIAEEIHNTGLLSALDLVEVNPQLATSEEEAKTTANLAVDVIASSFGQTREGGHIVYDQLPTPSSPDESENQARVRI

[6] = biological target: T3, Proteasome subunit beta (Trypanosoma cruzi) (UniProt O96673); test: Trypanosoma cruzi proteasome chymotrypsin-like activity (TcProtChymo) assay.; further: in the data most compounds retested in dose-response had high values; type: functional; conditions: 9.37 µM
T3 sequence (whole entry): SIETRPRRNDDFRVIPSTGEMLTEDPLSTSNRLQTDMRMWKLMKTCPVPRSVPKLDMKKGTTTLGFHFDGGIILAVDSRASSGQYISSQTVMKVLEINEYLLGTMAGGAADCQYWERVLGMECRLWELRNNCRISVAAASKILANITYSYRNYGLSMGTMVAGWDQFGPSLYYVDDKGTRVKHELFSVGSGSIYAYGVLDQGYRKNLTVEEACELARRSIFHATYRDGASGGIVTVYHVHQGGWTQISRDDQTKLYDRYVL

Homo sapiens = species: Homo sapiens; test: To identify inhibition of the IFN signalling (Jak-Stat) pathway via expression of an eGFP reporter gene under the control of an IFN-stimulated response element (ISRE) containing MxA promoter.; type: functional; conditions: 30 µM
[7] = biological target: T4, Tyrosyl-tRNA synthetase, putative (Trypanosoma cruzi (strain CL Brener)) (UniProt Q4DSP6); test: Trypanosoma cruzi tyrosyl tRNA synthetase (TcYRS) _High Tyrosine SOP; type: functional; conditions: 30 µM; further: in the data most compounds retested in dose-response had high values
T4 sequence (whole entry): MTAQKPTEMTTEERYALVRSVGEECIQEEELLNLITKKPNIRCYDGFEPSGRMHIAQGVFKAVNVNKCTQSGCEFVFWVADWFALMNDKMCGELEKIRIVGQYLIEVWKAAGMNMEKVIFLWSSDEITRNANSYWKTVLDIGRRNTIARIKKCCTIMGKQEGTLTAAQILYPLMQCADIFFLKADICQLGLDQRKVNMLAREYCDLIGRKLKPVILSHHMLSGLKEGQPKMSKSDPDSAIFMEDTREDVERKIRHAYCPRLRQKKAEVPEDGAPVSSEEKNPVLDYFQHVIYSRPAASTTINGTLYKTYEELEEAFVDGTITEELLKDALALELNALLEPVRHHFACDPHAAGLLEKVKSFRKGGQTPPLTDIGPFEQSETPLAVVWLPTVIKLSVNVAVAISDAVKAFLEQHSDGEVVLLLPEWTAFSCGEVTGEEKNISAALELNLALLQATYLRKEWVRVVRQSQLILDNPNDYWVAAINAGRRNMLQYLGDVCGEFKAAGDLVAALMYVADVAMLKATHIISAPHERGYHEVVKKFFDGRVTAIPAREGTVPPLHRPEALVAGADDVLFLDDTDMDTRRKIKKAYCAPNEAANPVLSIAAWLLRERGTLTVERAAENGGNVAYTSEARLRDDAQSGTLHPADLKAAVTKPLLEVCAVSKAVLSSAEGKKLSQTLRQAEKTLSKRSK

[8] = biological target: T4, Tyrosyl-tRNA synthetase, putative (Trypanosoma cruzi (strain CL Brener)); test: Trypanosoma cruzi tyrosyl tRNA synthetase (TcYRS) SOP; type: functional; conditions: 30 µM
[9] = biological target: Chromo domain-containing protein 1 (Saccharomyces cerevisiae (strain ATCC 204508 / S288c) (Baker's yeast)) (UniProt P32657); test: ScCHD-1 Enzyme Inhibition Assay; type: functional; conditions: 30 µM; further: in the data most compounds retested in dose-response had high values
Chain of Chromo domain-containing protein 1 (Saccharomyces cerevisiae (strain ATCC 204508 / S288c) (Baker's yeast)) (P32657 whole entry, the tested form may be a part): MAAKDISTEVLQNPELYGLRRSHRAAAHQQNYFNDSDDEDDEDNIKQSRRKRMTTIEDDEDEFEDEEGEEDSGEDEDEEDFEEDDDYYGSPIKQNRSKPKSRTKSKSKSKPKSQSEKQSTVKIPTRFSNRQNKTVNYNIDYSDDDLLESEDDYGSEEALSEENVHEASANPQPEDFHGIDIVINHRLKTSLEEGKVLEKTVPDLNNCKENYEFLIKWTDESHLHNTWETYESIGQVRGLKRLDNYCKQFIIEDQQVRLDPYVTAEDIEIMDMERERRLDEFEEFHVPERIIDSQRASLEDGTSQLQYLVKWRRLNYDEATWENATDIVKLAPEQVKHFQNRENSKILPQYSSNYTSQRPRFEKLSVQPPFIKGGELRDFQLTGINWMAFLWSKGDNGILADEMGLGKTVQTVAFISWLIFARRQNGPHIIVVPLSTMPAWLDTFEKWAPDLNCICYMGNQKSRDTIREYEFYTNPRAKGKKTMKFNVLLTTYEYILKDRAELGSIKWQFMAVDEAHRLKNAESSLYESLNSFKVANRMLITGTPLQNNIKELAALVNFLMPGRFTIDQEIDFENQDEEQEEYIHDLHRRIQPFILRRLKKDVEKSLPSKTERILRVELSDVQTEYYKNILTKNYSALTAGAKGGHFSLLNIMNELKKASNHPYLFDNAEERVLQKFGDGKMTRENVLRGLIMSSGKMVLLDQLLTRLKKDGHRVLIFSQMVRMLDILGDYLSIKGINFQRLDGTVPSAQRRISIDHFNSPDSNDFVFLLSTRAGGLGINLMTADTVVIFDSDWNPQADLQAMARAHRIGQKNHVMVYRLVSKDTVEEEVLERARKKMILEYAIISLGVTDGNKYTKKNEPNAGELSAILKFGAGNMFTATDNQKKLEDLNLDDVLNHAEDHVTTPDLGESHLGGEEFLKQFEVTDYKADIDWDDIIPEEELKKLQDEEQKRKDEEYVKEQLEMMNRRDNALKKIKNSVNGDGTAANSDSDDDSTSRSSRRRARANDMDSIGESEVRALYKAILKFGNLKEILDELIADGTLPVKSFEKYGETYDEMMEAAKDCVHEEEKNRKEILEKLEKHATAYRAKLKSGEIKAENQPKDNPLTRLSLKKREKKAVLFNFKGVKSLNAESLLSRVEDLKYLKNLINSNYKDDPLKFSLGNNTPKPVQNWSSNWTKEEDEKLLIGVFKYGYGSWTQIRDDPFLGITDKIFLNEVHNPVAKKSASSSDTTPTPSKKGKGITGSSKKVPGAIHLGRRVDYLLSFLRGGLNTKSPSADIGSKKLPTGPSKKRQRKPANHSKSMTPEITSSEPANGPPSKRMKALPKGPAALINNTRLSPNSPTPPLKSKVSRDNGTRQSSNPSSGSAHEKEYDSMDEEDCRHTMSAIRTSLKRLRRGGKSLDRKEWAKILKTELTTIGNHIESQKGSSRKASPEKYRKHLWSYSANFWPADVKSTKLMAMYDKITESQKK

Chain of Sialic acid-binding Ig-like lectin 9 (Homo sapiens) (Q9Y336 whole entry): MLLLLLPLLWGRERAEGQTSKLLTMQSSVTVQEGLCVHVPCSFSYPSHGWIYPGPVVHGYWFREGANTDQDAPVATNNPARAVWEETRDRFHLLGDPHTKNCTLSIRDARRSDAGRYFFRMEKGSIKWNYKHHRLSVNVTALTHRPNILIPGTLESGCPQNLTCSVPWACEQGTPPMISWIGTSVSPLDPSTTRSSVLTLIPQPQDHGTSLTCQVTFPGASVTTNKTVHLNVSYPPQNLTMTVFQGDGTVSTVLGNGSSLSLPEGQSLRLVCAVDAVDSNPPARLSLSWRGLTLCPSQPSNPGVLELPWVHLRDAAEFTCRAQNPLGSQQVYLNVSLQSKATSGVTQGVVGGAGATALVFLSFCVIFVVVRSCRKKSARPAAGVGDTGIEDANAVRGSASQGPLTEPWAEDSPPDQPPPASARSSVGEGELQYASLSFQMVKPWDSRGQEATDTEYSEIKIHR
Chain of Protein translocase subunit SecA (Escherichia coli (strain K12)) (P10408 whole entry): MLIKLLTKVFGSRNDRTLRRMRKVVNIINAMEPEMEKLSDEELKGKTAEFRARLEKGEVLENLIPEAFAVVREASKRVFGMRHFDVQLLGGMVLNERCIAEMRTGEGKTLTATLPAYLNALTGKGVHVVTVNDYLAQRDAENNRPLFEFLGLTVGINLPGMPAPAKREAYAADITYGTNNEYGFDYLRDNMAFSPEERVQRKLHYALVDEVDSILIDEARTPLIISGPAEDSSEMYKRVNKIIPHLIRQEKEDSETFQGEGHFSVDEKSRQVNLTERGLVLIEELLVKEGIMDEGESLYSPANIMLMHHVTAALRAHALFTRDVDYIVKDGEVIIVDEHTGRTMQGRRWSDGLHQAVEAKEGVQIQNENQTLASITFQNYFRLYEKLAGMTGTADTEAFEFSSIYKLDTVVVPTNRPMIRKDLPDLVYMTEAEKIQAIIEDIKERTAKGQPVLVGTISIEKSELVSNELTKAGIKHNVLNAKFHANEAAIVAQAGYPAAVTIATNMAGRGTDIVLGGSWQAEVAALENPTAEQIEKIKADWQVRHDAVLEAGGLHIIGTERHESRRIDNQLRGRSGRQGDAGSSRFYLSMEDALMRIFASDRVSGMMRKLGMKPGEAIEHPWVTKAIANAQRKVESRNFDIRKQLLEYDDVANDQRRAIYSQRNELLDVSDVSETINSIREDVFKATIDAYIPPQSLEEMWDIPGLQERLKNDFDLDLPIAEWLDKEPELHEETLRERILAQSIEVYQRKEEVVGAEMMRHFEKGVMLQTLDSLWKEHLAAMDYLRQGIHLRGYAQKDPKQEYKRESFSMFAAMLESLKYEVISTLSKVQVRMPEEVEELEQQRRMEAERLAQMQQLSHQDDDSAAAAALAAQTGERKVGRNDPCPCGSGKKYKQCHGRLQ

| SMILES | Percent Effect [1] [%] | Percent Effect [2] [%] | Percent Effect [3] [%] | Percent Effect [4] [%] | Percent Effect (Trypanosoma cruzi) [%] | Percent Effect [5] [%] | Percent Effect [6] [%] | Percent Effect (Homo sapiens) [%] | Percent Effect [7] [%] | Percent Effect [8] [%] | Percent Effect [9] [%] |
| --- | --- | --- | --- | --- | --- | --- | --- | --- | --- | --- | --- |
| c1csc(-c2nc(CN3CCCC3Cn3cncn3)co2)c1 (stereo not drawn) | -2.28 | -5.48 | -7.9 | 1.3 | 6.86 | -3.18 | 5.68 | -9.88 | 2.15 | 5 | -3.71 |
| CCc1ccc(NS(=O)(=O)CC2=NC(=O)n3cccc3C2=O)cc1 | 1.25 | -17.3 | 11.5 | 5.52 | -0.786 | -7.57 | 6.1 | 0.554 | -8.47 | -12.8 | 3.49 |
| O=C(NCCCn1cccn1)N1CCCC1c1ccncc1 (stereo not drawn) | -5.24 | 2.67 | -0.283 | 0.781 | -6.13 | -1.56 | 15.3 | 25.4 | 0.546 | 1.24 | -6.79 |
| COc1ncccc1C(=O)N1CCC(c2nnc(C3CC3)o2)CC1 | -1.83 | 10.4 | 11.3 | 3.07 | -5.82 | 16.1 | 9.75 | -6.69 | 4.23 | 11.5 | -9.2 |
| Cc1cccc(OCCC(=O)NCC(C)(C)C(N)=O)c1 | -3.42 | 10.5 | 1.54 | 16.5 | 1.13 | 2.68 | 8.19 | -23.5 | 4.41 | -41.5 | -10.8 |
| O=C(NCCN1CCOCC1)c1n[nH]c(=O)c2ccccc12 | -3.44 | 28.6 | -3.48 | 5.43 | 6.37 | -3.56 | 14.2 | 12.3 | 4.85 | 21.9 | -9.16 |
| Cn1cccc1CN1CCC2(CCCN(C(=O)Cc3cccnc3)C2)C1 (stereo not drawn) | -2.25 | 0 | -2.27 | -5.33 | -2.07 | -4.52 | 1.39 | 2.23 | -2.12 | -6.41 | -7.07 |
| Cc1noc(C)c1C(=O)N(C)Cc1nc(-c2ccccn2)no1 | -7.17 | 2.67 | -0.593 | 19 | 2.43 | 4.69 | 4.53 | -1.43 | 4.92 | 11.1 | -3.45 |
| CCc1nc(C2CCCN(C(=O)c3cccc4c3ccn4C)C2)no1 (stereo not drawn) | -2.43 | -5.41 | 1.08 | 3.25 | 5.29 | -6.47 | 5.92 | 17.1 | 3.96 | 3.66 | -0.759 |
| CC(C)c1nc(CN(C)C2CCN(CC(F)(F)F)C2)no1 (stereo not drawn) | -5.29 | 5.48 | -3.78 | -4.08 | -0.588 | 2.73 | 6.57 | -2.57 | 4.3 | 10 | -1.35 |
| CC(C)c1nccn1C1CCCN(C(=O)c2cnn(C)c2C2CC2)C1 (stereo not drawn) | -1.82 | 13.2 | -2.81 | -2.13 | 2.71 | -5.75 | 6.34 | -7.13 | 13.3 | 25.9 | -8.69 |
| CCn1cnnc1CNC(=O)N1CCN(c2cccs2)CC1 | -8.91 | 5.2 | -16.1 | 14.9 | 14.2 | 1.78 | 24.3 | 7.4 | 26.2 | 12.2 | -5.95 |
| CN1CCN(C(=O)[C@@H]2CCO[C@@H]3CCN(c4ncccn4)C[C@@H]32)CC1 | -0.254 | 13.3 | 0.0211 | 0.601 | 2.7 | -48.9 | 8.21 | -18.8 | 7.29 | 17.5 | -7.16 |
| Cc1ccc(NC2CCN(C(=O)COCC(F)(F)F)CC2)nn1 | -6.28 | 6.33 | -2.75 | 3.15 | -1.95 | -2.37 | 10.1 | 12.1 | 2.08 | 2.53 | 3.78 |
| O=C(c1nc(COc2ccc3c(c2)OCO3)no1)N1CCCC1 | -2.38 | 1.33 | -0.332 | 4.46 | -6.88 | -12.5 | 9.98 | 3.63 | 3.17 | 5.13 | -8.92 |
| CC(=O)Nc1cccc(OCCNC(=O)N(C)Cc2ccco2)c1 | -4.59 | 2.63 | 7.27 | -2.99 | 1.46 | -4.73 | 6.62 | -1.59 | 4.25 | 0 | -3.97 |
| N#Cc1ccnc(N2CCN(C(=O)NC3CCS(=O)(=O)C3)CC2)c1 (stereo not drawn) | -2.8 | 16.2 | -36.1 | 7.69 | -0.464 | -0.185 | 9.87 | 14.6 | 7.92 | 23.2 | -5.46 |
| CN(CCO)C[C@@H]1CN(C(=O)c2c(F)cccc2Cl)C[C@@H]1CO | -3.86 | 0 | 1.2 | 6 | -2.06 | 2.76 | 15.6 | 9.06 | 3.23 | 3.7 | -2.59 |
